Source: PubChem BioAssay (EPA / NIEHS)
Active and inactive are the calls of the source. How the source made its calls: active means hit-call score of the fitted dose curve at least 0.9, where 1 is the maximum; inactive means score below 0.9.

Key:
[1] = ATG_GLI_CIS: Attagene CIS-FACTORIAL HepG2 Assay for human Zinc Finger Protein GLI1 (AID 2282945); conditions: HepG2, Attagene cis-factorial reporter mRNA, GLI element; actives raise or lower the signal
Summary of the method: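 Transiently transfected HepG2 cells report endogenous transcription factor activity via cis-element-driven reporter units. After 24 h compound exposure, reporter mRNA was measured by RT-PCR with capillary electrophoresis; bidirectional fitting against DMSO baseline.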

[2] = target: Bile acid receptor (Homo sapiens) (UniProt Q96RI1); assay: ATG_IR1_CIS: Attagene CIS-FACTORIAL HepG2 Assay for human Nuclear Receptor Subfamily 1 Group H Member 4 (NR1H4), IR1 submotif (AID 2282946); conditions: IR1 reporter transcription, actives raise or lower the signal
Sequence of Bile acid receptor (Homo sapiens) (Q96RI1 whole entry, looked up): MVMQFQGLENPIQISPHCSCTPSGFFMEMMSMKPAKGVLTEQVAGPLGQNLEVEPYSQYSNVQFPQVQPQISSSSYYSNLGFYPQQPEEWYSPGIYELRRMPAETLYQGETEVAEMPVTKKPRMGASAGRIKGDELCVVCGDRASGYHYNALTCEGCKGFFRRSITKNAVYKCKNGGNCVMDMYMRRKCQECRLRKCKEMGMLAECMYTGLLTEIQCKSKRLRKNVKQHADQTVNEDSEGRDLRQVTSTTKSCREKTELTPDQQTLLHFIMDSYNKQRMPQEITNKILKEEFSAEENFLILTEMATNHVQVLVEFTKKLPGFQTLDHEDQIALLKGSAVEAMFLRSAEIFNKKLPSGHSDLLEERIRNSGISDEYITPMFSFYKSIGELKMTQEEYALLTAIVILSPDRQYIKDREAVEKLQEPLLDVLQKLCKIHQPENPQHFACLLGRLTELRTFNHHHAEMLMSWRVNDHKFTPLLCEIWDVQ
Summary of the method: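 Fluorescence of capillary-separated, HpaI-digested RT-PCR reporter products gave IR1-element mRNA induction in HepG2 cells 24 h after dosing. Endogenous transcription factors drove the cis-regulated reporters; activity was fitted bidirectionally against DMSO.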

[3] = ATG_ISRE_CIS: Attagene CIS-FACTORIAL HepG2 Assay for human Interferon Regulatory Factor 1 (IRF1) binding to an Interferon-Stimulated Response Element (ISRE) (AID 2282948); conditions: HepG2 ISRE cis-reporter (Attagene), mRNA transcription readout; actives raise or lower the signal
Summary of the method: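 Uses HepG2 liver cells transfected with cis-regulated reporters and measures mRNA 24 h post-dosing through RT-PCR, primer-extension labelling and capillary electrophoresis, with DMSO as negative control.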

[4] = ATG_M_32_CIS: Attagene CIS-FACTORIAL HepG2 Assay for M32 Transcription Factor (Internal Marker) (AID 2282949); conditions: HepG2 Attagene cis-factorial M32 reporter, mRNA; actives raise or lower the signal;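 further: background control marker of the multiplexed CIS panel rather than a real target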
Summary of the method: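 Transient MRTU transfection of HepG2; 24 h compound treatment; TriZol RNA, oligo(dT) RT, reporter PCR, 6-FAM primer extension, HpaI cut, CE. Gain/loss of signal vs DMSO.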

[5] = ATG_M_06_CIS: Attagene CIS-FACTORIAL HepG2 Assay for M06 Transcription Factor (Internal Marker) (AID 2282950); conditions: HepG2 Attagene CIS-FACTORIAL M06 internal marker reporter; actives raise or lower the signal
Summary of the method: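 Steps: transfect HepG2 with multiplexed cis-element reporter constructs; dose chemical 24 h; extract RNA with DNase treatment; reverse-transcribe, PCR-amplify, 6-FAM label, HpaI digest; separate fragments by capillary electrophoresis. Activity fitted both directions versus DMSO.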

[6] = target: Hepatocyte nuclear factor 6 (Homo sapiens) (UniProt Q9UBC0); assay: ATG_HNF6_CIS: Attagene CIS-FACTORIAL HepG2 Assay for human Hepatocyte Nuclear Factor 6 (HNF6) (AID 2282952); conditions: HepG2 Attagene cis-factorial HNF6 reporter transcription; actives raise or lower the signal
Sequence of Hepatocyte nuclear factor 6 (Homo sapiens) (Q9UBC0 whole entry, looked up): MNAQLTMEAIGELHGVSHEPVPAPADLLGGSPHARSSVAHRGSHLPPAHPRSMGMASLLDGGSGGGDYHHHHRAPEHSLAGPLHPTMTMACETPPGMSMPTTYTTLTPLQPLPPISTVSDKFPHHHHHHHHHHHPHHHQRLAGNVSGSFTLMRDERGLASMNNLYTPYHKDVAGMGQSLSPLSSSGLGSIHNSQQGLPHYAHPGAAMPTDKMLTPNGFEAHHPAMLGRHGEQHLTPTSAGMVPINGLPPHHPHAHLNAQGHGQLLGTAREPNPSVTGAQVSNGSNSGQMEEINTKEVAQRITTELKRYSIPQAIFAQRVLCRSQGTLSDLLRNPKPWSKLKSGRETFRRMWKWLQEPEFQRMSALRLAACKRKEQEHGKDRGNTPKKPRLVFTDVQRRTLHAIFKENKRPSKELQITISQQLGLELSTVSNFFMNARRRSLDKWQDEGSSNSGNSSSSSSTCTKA
Summary of the method: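 Activity values derive from bidirectional fitting against DMSO of reporter mRNA levels, measured by capillary electrophoresis of labelled RT-PCR products from HepG2 cells exposed 24 h.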

[7] = target: Heat shock factor protein 1 (Homo sapiens) (UniProt Q00613); assay: ATG_HSE_CIS: Attagene CIS-FACTORIAL HepG2 Assay for human Heat Shock Transcription Factor 1 (HSE) (AID 2282953); conditions: HepG2 HSE cis-reporter, Attagene RNA transcription; actives raise or lower the signal
Sequence of Heat shock factor protein 1 (Homo sapiens) (Q00613 whole entry, looked up, the tested form may be a part): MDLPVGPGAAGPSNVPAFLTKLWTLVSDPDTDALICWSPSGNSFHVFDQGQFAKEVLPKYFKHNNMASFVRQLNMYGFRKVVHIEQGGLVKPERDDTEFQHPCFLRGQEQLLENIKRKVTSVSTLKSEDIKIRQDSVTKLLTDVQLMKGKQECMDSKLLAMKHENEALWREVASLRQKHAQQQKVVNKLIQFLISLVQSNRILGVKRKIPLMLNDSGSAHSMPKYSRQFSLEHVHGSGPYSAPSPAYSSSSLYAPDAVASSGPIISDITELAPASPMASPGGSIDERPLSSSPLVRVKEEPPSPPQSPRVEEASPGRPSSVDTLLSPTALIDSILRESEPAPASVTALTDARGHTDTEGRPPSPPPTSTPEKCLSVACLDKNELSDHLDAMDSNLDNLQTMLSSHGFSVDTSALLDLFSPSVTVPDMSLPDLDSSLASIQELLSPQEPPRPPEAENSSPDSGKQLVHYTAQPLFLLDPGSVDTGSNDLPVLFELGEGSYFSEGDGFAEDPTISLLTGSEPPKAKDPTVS
Summary of the method: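 Cells were transfected with cis-element-driven reporter constructs, dosed for 24 h, then total RNA was reverse-transcribed and reporter cDNA amplified, FAM-labelled and digested with HpaI. Fragments were resolved by capillary electrophoresis; gain or loss was fitted against DMSO.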

[8] = ATG_MRE_CIS: Attagene CIS-FACTORIAL HepG2 Assay for human Metal Responsive Element (MRE) (AID 2282954); conditions: HepG2 MRE cis-reporter transcription, Attagene multiplex; actives raise or lower the signal
Summary of the method: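 RT-PCR/capillary electrophoresis readout of reporter mRNA, 24 h post-dosing, in HepG2 cells transfected with multiplexed cis-regulated reporter constructs. Gain or loss of signal fitted bidirectionally against DMSO baseline.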

[9] = ATG_PBREM_CIS: Attagene CIS-FACTORIAL HepG2 Assay for human Phenobarbital-responsive Enhancer Module (PBREM) (AID 2282955); conditions: HepG2 PBREM cis-reporter, Attagene multiplexed transcription; actives raise or lower the signal
Summary of the method: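 Endogenous transcription factors in human liver HepG2 cells drive a PBREM cis-element reporter, whose transcript level after 24 h treatment is quantified by RT-PCR with capillary electrophoresis; activity fitted in both directions against DMSO.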

[10] = target: Paired box protein Pax-6 (Homo sapiens) (UniProt P26367); assay: ATG_Pax6_CIS: Attagene CIS-FACTORIAL HepG2 Assay for human Paired Box 6 (PAX6) (AID 2282956); conditions: HepG2 CIS-FACTORIAL PAX6 reporter transcription, RNA readout; actives raise or lower the signal
Sequence of Paired box protein Pax-6 (Homo sapiens) (P26367 whole entry, looked up): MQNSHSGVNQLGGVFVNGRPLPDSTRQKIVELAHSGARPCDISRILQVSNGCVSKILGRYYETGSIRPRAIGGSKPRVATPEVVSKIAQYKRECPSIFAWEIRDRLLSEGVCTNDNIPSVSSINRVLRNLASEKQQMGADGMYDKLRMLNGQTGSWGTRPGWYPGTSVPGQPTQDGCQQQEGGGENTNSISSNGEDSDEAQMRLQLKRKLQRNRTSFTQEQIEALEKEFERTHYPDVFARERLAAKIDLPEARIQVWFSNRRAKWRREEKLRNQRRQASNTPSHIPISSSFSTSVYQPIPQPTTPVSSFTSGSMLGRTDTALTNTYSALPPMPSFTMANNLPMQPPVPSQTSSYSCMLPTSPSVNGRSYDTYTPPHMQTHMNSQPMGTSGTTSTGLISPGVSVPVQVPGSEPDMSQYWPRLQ
Summary of the method: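 DMSO-referenced bidirectional fits of reporter mRNA fluorescence; HepG2 with transient cis-promoter MRTUs, 24 h post-dose, RT-PCR plus capillary electrophoresis detection.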

[11] = ATG_PXRE_CIS: Attagene CIS-FACTORIAL HepG2 Assay for human Pregnane X Receptor Element (PXRE) (AID 2282957); conditions: HepG2 Attagene CIS-FACTORIAL PXRE reporter, mRNA; actives raise or lower the signal
Summary of the method: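 Fluorescent capillary electrophoresis of amplified reporter cDNA gave the signal, collected 24 h after dosing HepG2 cells that held transfected cis-element reporter constructs.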

[12] = ATG_PPRE_CIS: Attagene CIS-FACTORIAL HepG2 Assay for human Peroxisome Proliferator-activated Response Element (PPRE) (AID 2282958); conditions: HepG2 PPRE cis-element reporter, Attagene transcription factor profiling; actives raise or lower the signal
Summary of the method: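 HepG2, transient MRTU transfection (cis promoter elements, endogenous TFs). 24 h dosing. RNA → oligo(dT) RT → PCR → 6-FAM primer extension → HpaI digest → CE. Bidirectional fit vs DMSO.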

[13] = ATG_Sox_CIS: Attagene CIS-FACTORIAL HepG2 Assay for human SRY-box transcription factor (SOX) (AID 2282960); conditions: HepG2 Attagene cis-factorial SOX reporter, mRNA; actives raise or lower the signal
Summary of the method: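 Endogenous factor activity in human liver HepG2 cells carrying transfected cis-regulated reporter units. RNA taken 24 h post-dose, reverse-transcribed, PCR-amplified and sized by capillary electrophoresis. Gain or loss of signal fitted relative to DMSO.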

[14] = target: Transcription factor Sp1 (Homo sapiens) (UniProt P08047); assay: ATG_Sp1_CIS: Attagene CIS-FACTORIAL HepG2 Assay for human Specificity Protein 1 (Sp1) (AID 2282961); conditions: HepG2 Sp1 cis-reporter transcription, actives raise or lower the signal
Sequence of Transcription factor Sp1 (Homo sapiens) (P08047 whole entry, looked up): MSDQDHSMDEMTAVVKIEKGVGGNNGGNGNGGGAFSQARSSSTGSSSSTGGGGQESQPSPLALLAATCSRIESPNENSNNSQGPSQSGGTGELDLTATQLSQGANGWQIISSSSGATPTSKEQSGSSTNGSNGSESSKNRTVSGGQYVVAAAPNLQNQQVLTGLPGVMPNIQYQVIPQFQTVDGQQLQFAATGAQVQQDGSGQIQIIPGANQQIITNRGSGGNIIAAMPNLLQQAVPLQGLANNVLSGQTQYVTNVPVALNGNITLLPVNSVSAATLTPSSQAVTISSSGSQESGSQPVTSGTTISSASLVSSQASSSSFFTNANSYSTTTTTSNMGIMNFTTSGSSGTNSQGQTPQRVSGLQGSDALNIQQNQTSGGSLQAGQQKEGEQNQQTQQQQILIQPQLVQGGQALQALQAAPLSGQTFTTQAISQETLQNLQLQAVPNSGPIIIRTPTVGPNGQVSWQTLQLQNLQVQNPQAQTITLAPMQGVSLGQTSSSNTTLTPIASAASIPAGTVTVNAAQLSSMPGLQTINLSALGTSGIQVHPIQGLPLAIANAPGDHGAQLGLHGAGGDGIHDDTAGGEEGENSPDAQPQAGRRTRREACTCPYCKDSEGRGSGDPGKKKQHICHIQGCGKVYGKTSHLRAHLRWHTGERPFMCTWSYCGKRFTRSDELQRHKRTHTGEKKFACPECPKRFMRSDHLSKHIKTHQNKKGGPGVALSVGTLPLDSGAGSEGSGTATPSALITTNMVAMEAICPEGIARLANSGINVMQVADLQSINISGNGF
Summary of the method: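 Transient MRTU-transfected HepG2, 24 h compound exposure. Total RNA → oligo(dT) RT → PCR of reporter → 6-FAM primer extension → HpaI digest → CE. Endpoint fitted both directions vs DMSO.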

[15] = ATG_SREBP_CIS: Attagene CIS-FACTORIAL HepG2 Assay for human Sterol Regulatory Element Binding (SREBP) (AID 2282962); conditions: HepG2 Attagene cis-factorial SREBP reporter, mRNA; actives raise or lower the signal
Summary of the method: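 In this cis-format assay, HepG2 liver cells express reporters controlled by promoter elements responsive to native transcription factors. Exposure lasts 24 h; reporter mRNA fluorescence from capillary electrophoresis gives the signal, fitted bidirectionally against DMSO.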

[16] = target: Signal transducer and activator of transcription 3 (Homo sapiens) (UniProt P40763); assay: ATG_STAT3_CIS: Attagene CIS-FACTORIAL HepG2 Assay for human Signal Transducer and Activator of Transcription 3 (STAT3) (AID 2282963); conditions: HepG2, Attagene cis-factorial STAT3 reporter transcription; actives raise or lower the signal
Sequence of Signal transducer and activator of transcription 3 (Homo sapiens) (P40763 whole entry, looked up, the tested form may be a part): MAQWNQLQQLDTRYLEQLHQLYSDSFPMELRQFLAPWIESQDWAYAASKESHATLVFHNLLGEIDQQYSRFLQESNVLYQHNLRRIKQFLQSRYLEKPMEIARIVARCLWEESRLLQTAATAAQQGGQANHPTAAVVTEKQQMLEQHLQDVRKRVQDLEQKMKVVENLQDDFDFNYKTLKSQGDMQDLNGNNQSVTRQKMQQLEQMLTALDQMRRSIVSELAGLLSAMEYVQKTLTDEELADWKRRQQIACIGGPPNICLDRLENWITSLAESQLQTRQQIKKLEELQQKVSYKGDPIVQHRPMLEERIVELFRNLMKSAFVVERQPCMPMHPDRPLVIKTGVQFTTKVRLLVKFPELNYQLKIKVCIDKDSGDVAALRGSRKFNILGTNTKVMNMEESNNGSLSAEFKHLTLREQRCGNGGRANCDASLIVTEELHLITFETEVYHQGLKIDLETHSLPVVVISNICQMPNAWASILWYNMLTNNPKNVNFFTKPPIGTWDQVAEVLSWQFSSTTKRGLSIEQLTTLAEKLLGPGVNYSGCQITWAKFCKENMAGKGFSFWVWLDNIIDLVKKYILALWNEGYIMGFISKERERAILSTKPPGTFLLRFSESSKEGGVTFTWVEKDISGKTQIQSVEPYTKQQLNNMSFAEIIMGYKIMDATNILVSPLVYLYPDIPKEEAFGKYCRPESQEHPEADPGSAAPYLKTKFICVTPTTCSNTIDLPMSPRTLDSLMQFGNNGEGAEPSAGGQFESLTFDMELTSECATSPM
Summary of the method: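 Readout: fluorescent reporter mRNA fragments resolved by capillary electrophoresis. Setup: HepG2 transfected with MRTUs reporting endogenous transcription-factor activity, dosed 24 h. Gain or loss of signal fitted bidirectionally against DMSO control.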

[17] = ATG_TA_CIS: Attagene CIS-FACTORIAL HepG2 Assay for human TA Basal Promoter (AID 2282964); conditions: HepG2 Attagene CIS-factorial TA basal promoter reporter; actives raise or lower the signal
Summary of the method: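 Steps: transfect HepG2 with MRTUs; dose 24 h; isolate RNA, DNase-treat, reverse-transcribe; PCR and FAM-label reporter cDNA; digest with HpaI 2h at 37 C; run capillary electrophoresis. Activity fitted both directions against DMSO.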

[18] = ATG_GRE_CIS: Attagene CIS-FACTORIAL HepG2 Assay for human Glucocorticoid Response Elements (GRE) (AID 2282947); conditions: HepG2 GRE cis-reporter, Attagene multiplex mRNA; actives raise or lower the signal
Summary of the method: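 Read-out: fluorescent reporter-transcript fragments separated by capillary electrophoresis after RT-PCR. Transiently transfected HepG2 cells carrying cis-element-driven reporter units were dosed for 24 h; gain or loss of signal fitted against DMSO control.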

[19] = target: Hypoxia-inducible factor 1-alpha (Homo sapiens) (UniProt Q16665); assay: ATG_HIF1a_CIS: Attagene CIS-FACTORIAL HepG2 Assay for human Hypoxia Inducible Factor 1 (HIF1A) (AID 2282951); conditions: HepG2 Attagene cis-factorial HIF1a reporter transcription; actives raise or lower the signal
Sequence of Hypoxia-inducible factor 1-alpha (Homo sapiens) (Q16665 whole entry, looked up, the tested form may be a part): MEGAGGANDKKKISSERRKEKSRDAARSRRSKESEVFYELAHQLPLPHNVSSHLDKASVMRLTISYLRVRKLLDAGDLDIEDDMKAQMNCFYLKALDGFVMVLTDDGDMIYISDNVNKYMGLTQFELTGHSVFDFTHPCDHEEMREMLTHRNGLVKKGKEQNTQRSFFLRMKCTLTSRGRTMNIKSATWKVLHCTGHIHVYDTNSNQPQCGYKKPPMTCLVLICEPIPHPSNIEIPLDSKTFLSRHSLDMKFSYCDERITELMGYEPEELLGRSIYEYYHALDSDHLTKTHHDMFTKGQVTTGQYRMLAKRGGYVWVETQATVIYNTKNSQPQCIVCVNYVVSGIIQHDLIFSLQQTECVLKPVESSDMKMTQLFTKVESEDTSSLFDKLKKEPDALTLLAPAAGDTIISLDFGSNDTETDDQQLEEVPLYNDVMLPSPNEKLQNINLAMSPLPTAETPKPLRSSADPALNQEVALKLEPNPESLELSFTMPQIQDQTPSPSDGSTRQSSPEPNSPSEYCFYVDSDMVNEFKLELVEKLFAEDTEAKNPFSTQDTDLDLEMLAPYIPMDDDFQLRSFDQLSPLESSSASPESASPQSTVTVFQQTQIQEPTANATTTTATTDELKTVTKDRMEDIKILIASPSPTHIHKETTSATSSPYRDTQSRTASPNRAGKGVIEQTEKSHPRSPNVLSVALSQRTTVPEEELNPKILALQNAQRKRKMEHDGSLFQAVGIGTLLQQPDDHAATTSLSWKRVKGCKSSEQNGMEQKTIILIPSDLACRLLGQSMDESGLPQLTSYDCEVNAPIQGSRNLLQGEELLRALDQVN
Summary of the method: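 Transient MRTU transfection of human HepG2 liver cells, 24 h compound treatment, then total RNA isolation, oligo(dT) reverse transcription, PCR amplification, fluorescent labelling and capillary electrophoresis of reporter fragments. Gain or loss relative to DMSO.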

[20] = ATG_RORE_CIS: Attagene CIS-FACTORIAL HepG2 Assay for human RAR-related Orphan Receptor Element (RORE) (AID 2282959); conditions: HepG2 Attagene cis-factorial RORE reporter, mRNA; actives raise or lower the signal
Summary of the method: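 Transient MRTU transfection of human HepG2 liver cells (FuGene 6); 24 h compound exposure; TriZol RNA, oligo(dT) RT, PCR, FAM labeling, HpaI cut, CE fragment analysis. DMSO = negative control/baseline.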

Measured: AC50

C=CC(O)CCCCC (stereo not drawn)
active: [10] 58.6 µM | [13] 100 µM
not listed: [18] | [19] | [20]
inactive: all other assays above

CC(C)(C)c1cc(CCC(=O)OCCSCCOC(=O)CCc2cc(C(C)(C)C)c(O)c(C(C)(C)C)c2)cc(C(C)(C)C)c1O
not listed: [2]
inactive: all other assays above

CCCOC(=O)CC
not listed: [2] | [15] | [16]
inactive: all other assays above

c1coc(CNc2ncnc3nc[nH]c23)c1
active: [11] 44 µM
not listed: [2] | [13] | [15] | [16]
inactive: all other assays above

Cc1ccncc1
not listed: [2] | [9] | [12]
inactive: all other assays above

CC1=CC(O)CC(C)(C)C1 (stereo not drawn)
active: [11] 10.8 µM
not listed: [2] | [9] | [16] | [20]
inactive: all other assays above

FC(F)(F)c1ccc(Cl)c(Cl)c1
active: [11] 27.9 µM
not listed: [2] | [9]
inactive: all other assays above

NC(N)=NC(N)=NCCc1ccccc1
not listed: [2] | [9]
inactive: all other assays above
